Inconclusive results are not listed. A call without a number means that no potency is given here. Unmarked numbers belong to inactive results. The source made the active and inactive calls. Calls follow the shape of the dose curve; as a rule, active = well fitted curve in the direction sought with a large enough effect; inconclusive = small, poorly fitted or top-dose-only effect, or another doubt; inactive = no such curve, though single readings can be large; an effect the other way counts as inactive or inconclusive. *1 amine or outer side, *2 acyl side, *3 side chain or, on linkers, in order; H or OH if unused. Where a SMILES comes first, the peptide text is derived from it. Bridges are numbered along the chain shown (N, C = ends). [ ]: non-standard residue; d: D form. The star is where a group is joined. ξ: configuration not given here. ξhTyr(3S-OH,4S-OH,3'-OSO3H) = NC(C(=O)O)[C@H](O)[C@@H](O)c1ccc(O)c(OS(=O)(=O)O)c1; Orn(4R-OH,5R-OH) = O=C([C@H](C[C@@H](O)[C@@H](O)N[*:3])N[*:1])[*:2]; X2 = CCCCCOc1ccc(-c2cc(-c3ccc(C(=O)*)cc3)no2)cc1; X3 = C[C@H]1CN([*:1])C(C(=O)[*:2])[C@H]1O; ξGln(3R-OH) = NC(=O)C[C@@H](O)C(N)C(=O)O; ξPro(4R-OH) = O=C(O)C1C[C@@H](O)CN1; ξThr(3R) = C[C@@H](O)C(N)C(=O)O
Legend:
[1] = biological target: Calcium and integrin-binding protein 1 (Homo sapiens) (UniProt Q99828); assay: Primary qHTS for Identification of Calcium Integrin Binding Protein 1 (CIB1) Competitor (AID 1508620);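 also: GST tagged CIB1 binding a fluorescein labelled alphaIIb integrin peptide tracer; top concentration of the series differs between compounds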
Chain of Calcium and integrin-binding protein 1 (Homo sapiens) (Q99828 whole entry, looked up): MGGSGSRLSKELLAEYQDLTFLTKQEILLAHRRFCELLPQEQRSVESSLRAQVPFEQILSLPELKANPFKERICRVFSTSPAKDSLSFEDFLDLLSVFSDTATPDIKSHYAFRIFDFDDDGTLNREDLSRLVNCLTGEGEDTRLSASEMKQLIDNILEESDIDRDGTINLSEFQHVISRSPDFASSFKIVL
Method in brief: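 CIB1-GST (1 uM final) and compound incubated 15 min at room temperature before adding FITC-alphaIIb peptide tracer (100 nM final). Competition for binding read by fluorescence polarization (ex 480, em 540) after another 15 min at room temperature.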

[2] = Primary qHTS for inhibitors of nuclear receptor binding SET domain protein 2 (NSD2) in an isogenic RCH-ACV NSD2 p.E1099K mutant (9B) (AID 1645876); also: nearly all actives have a fitted effect of over 70% in size; also: potency is read from the fitted curve at half-maximal effect
[3] = Primary qHTS for inhibitors of nuclear receptor binding SET domain protein 2 (NSD2) in an RCH-ACV wild type WT cells (2C) (AID 1645877); also: nearly all actives have a fitted effect of over 70% in size; also: potency is read from the fitted curve at half-maximal effect

C[C@H]1[C@@H](O)[C@H](O)C2[C@]3(C)C([C@@H](O)[C@H]4OC(=O)[C@@H]1[C@@]24C)[C@](C)(O)C=C[C@H]3O[C@@H]1O[C@H](CO)[C@@H](O)[C@H](O)[C@H]1O (some centres undefined)
Potency [1]: inactive | Potency [2]: inactive | Potency [3]: inactive

CC(=O)OC1C(C)C2C(OC3OC(CO)C(O)C(O)C3O)OC=C(C(=O)O)C2C1OC(=O)c1ccccc1 (centres undefined)
Potency [1]: inactive | Potency [2]: inactive | Potency [3]: inactive

COC(=O)C1=CO[C@@H](O[C@@H]2O[C@H](CO)[C@@H](O)[C@H](O)[C@H]2O)[C@H]2[C@@H]1[C@H](O)[C@H](O)[C@]2(C)O
Potency [1]: inactive | Potency [2]: inactive | Potency [3]: inactive

Cc1cc(O[C@@H]2O[C@H](COC(=O)CC(=O)O)[C@@H](O)[C@H](O)[C@H]2O)c(C(C)C)cc1O
Potency [1]: inactive | Potency [2]: inactive | Potency [3]: inactive

O=C(OCC1=C[C@@H](O)[C@@H]2C=CO[C@@H](O[C@@H]3O[C@H](CO)[C@@H](O)[C@H](O)[C@H]3O)[C@H]12)c1ccc(O)cc1
Potency [1]: inactive | Potency [2]: inactive | Potency [3]: inactive

C=CC(C)(CC/C=C(\C)C(=O)OC)OC1OC(COC(=O)CC(C)(O)CC(=O)O)C(O)C(O)C1O (centres undefined)
Potency [1]: inactive | Potency [2]: inactive | Potency [3]: inactive

CCCCCOc1ccc(-c2cc(-c3ccc(C(=O)N[C@H]4C[C@@H](O)[C@@H](O)NC(=O)C5[C@@H](O)[C@@H](C)CN5C(=O)C([C@H](O)CC(N)=O)NC(=O)C([C@H](O)[C@@H](O)c5ccc(O)c(OS(=O)(=O)O)c5)NC(=O)C5C[C@@H](O)CN5C(=O)C([C@@H](C)O)NC4=O)cc3)no2)cc1 (stereo partly drawn) (X2-[Orn(4R-OH,5R-OH)][ξThr(3R)][ξPro(4R-OH)][ξhTyr(3S-OH,4S-OH,3'-OSO3H)][ξGln(3R-OH)][X3]; lactam 1-C)
Potency [1]: inactive | Potency [2]: inactive | Potency [3]: inactive

CC1CC(=O)[C@]2(O)C(C(=O)OCCc3ccc(O)c(O)c3)=CO[C@@H](O[C@@H]3O[C@H](CO)[C@@H](O)[C@H](O)[C@H]3O)[C@H]12 (some centres undefined)
Potency [1]: inactive | Potency [2]: inactive | Potency [3]: inactive

CC1(CO)CC(O)C2(C)CCC3(C)C(=CCC4C5(C=O)CCC(OC6OC(C(=O)O)C(O)C(O)C6OC6OC(C(=O)O)C(O)C(O)C6O)C(C)(C)C5CCC43C)C2C1 (centres undefined)
Potency [1]: inactive | activity change, negative = viability loss [2]: -5.71% [at 9.23 µM] | activity change, negative = cell killing [3]: -0.213% [at 9.23 µM]

CC1CC2OCC3(O)CCC(O)C(C14CC(c1ccoc1)OC4=O)C23CO (centres undefined)
Potency [1]: inactive | Potency [2]: inactive | Potency [3]: inactive

C/C1=C\CC(C)(C)/C=C/C/C(C(=O)O)=C/CC1
Potency [1]: inactive | Potency [2]: inactive | Potency [3]: inactive

COC(=O)[C@]1(C)CCC[C@@]2(C)C(=O)CC[C@H]3C(=O)C=C(CC[C@@H]21)C3O (some centres undefined)
Potency [1]: inactive | Potency [2]: inactive | Potency [3]: inactive

C=C1CCC[C@]2(C)CC[C@@](O)(C(=C)C(=O)O)C[C@@H]12
Potency [1]: inactive | Potency [2]: inactive | Potency [3]: inactive

C=C1CC[C@H]2[C@@](C)(CCC(OC3OC(CO)C(O)C(O)C3O)[C@@]2(C)CO)C1C(=O)CC1=CCOC1=O (some centres undefined)
Potency [1]: inactive | Potency [2]: inactive | Potency [3]: inactive

CC(C)C(NC(=O)c1ccc(O)cc1)C(=O)N1CCCC1C(=O)Nc1c(O)cccc1C(=O)O (centres undefined)
Potency [1]: inactive | Potency [2]: inactive | Potency [3]: inactive

C[C@@H]1O[C@@H](O[C@H]2[C@H](O)[C@@H](O)[C@H](OC[C@H]3O[C@@H](OC(=O)[C@]45CCC(C)(C)C[C@H]4C4=CCC6[C@@]7(C)C[C@@H](O)[C@H](O)[C@@](C)(CO)C7[C@H](O)C[C@@]6(C)[C@]4(C)CC5)[C@H](O)[C@@H](O)[C@@H]3O)O[C@@H]2CO)[C@H](O)[C@H](O)[C@H]1O (some centres undefined)
Potency [1]: inactive | outcome [2]: inactive [at 9.23 µM] | activity change, negative = cell killing [3]: 0.947% [at 9.23 µM]

CC(=O)OCC(Cc1ccccc1)NC(=O)C(Cc1ccccc1)NC(=O)c1ccccc1 (centres undefined)
Potency [1]: inactive | Potency [2]: inactive | Potency [3]: inactive

CC(C)C1NC(=O)C2CCCN2C1=O (centres undefined)
Potency [1]: inactive | Potency [2]: inactive | Potency [3]: inactive

CSC(=O)OCC1=C[C@@H]2OC(=O)C3=CO[C@@H](O[C@@H]4O[C@H](CO)[C@@H](O)[C@H](O)[C@H]4O)[C@H]1[C@@H]32
Potency [1]: inactive | Potency [2]: inactive | Potency [3]: inactive

CC1=C2C(=O)C=C(CO[C@@H]3O[C@H](CO)[C@@H](O)[C@H](O)[C@H]3O)[C@@H]2[C@H]2OC(=O)[C@H](C)[C@@H]2CC1
Potency [1]: inactive | Potency [2]: inactive | Potency [3]: inactive

C=C1CCC2(C(=O)OC3OC(CO)C(O)C(O)C3O)CCC3(C)C(=CCC4C5(C)CCC(OC6OC(CO)C(OC7OC(C)C(O)C(O)C7O)C(OC7OCC(O)C(O)C7O)C6O)C(C)(C)C5CCC43C)C2C1 (centres undefined)
Potency [1]: inactive | outcome [2]: inactive [at 9.23 µM] | activity change, negative = cell killing [3]: -3.7% [at 9.23 µM]

CC1(CO)CCCC2(C)C1C(OC(=O)c1ccccc1)CC1C(=O)OCC12O (centres undefined)
Potency [1]: inactive | Potency [2]: inactive | Potency [3]: inactive

C=C1CCC(OC(C)=O)C2(C)CC3OC(=O)C(C)=C3CC12 (centres undefined)
Potency [1]: inactive | Potency [2]: inactive | Potency [3]: inactive

O=C(O)/C=C/c1ccc2occc2c1O[C@@H]1O[C@H](CO)[C@@H](O)[C@H](O)[C@H]1O
Potency [1]: inactive | Potency [2]: inactive | Potency [3]: inactive

CC1(C)CC[C@]2(C(=O)O[C@@H]3O[C@H](CO[C@@H]4O[C@H](CO)[C@@H](O)[C@H](O)[C@H]4O)[C@@H](O)[C@H](O[C@@H]4O[C@H](CO)[C@@H](O)[C@H](O)[C@H]4O)[C@H]3O)CC[C@]3(C)C(=CCC4[C@@]5(C)CC[C@H](O[C@@H]6OC[C@@H](O)[C@H](O)[C@H]6O)[C@@](C)(C(=O)O)C5CC[C@]43C)[C@@H]2C1 (some centres undefined)
Potency [1]: inactive | activity change, negative = viability loss [2]: 0.102% [at 9.23 µM] | outcome [3]: inactive [at 9.23 µM]

CC1=CC[C@@]2(C)CC[C@@](O)(C(C)C)[C@@H]2[C@@H](O)C1
Potency [1]: inactive | Potency [2]: inactive | Potency [3]: inactive

O=c1[nH]ccc2nc(-c3ccc(CN4CCC(c5nc(-c6ccccn6)n[nH]5)CC4)cc3)c(-c3ccccc3)cc12
Potency [1]: inactive | Potency [2]: 32.5 nM (active) | Potency [3]: 81.7 nM (active)

OC[C@@]1(O)CO[C@@H](OC[C@H]2O[C@@H](Oc3ccccc3)[C@H](O)[C@@H](O)[C@@H]2O)[C@@H]1O
Potency [1]: inactive | Potency [2]: inactive | Potency [3]: inactive

COc1cc2c(cc1OC)N1C(=O)C[C@@]34C=CC[N@+]5([O-])CC[C@H]2[C@H](CC3)[C@@]145
Potency [1]: inactive | Potency [2]: inactive | Potency [3]: inactive

COc1ccc(C2(O)c3ccccc3NC(=O)C2OC)cc1 (centres undefined)
Potency [1]: inactive | Potency [2]: inactive | Potency [3]: inactive

CC(C)=CCC/C(C)=C/CO[C@@H]1O[C@H](CO[C@@H]2OC[C@](O)(CO)[C@H]2O)[C@@H](O)[C@H](O)[C@H]1O
Potency [1]: inactive | Potency [2]: inactive | Potency [3]: inactive

COc1cc(C(=O)OC[C@H]2O[C@@H](OC(C)(C)C(=O)O)[C@H](O)[C@@H](O)[C@@H]2O)cc(OC)c1O
Potency [1]: inactive | Potency [2]: inactive | Potency [3]: inactive

CC1(C)C[C@H](O)C[C@@]2(C)[C@H]1[C@H](O)C=C1COC(=O)[C@@]12O
Potency [1]: inactive | Potency [2]: inactive | Potency [3]: inactive

COC(=O)C1=CO[C@@H](O[C@@H]2O[C@H](CO)[C@@H](O)[C@H](O)[C@H]2O)C2C1CC(O)C2C (some centres undefined)
Potency [1]: inactive | Potency [2]: inactive | Potency [3]: inactive

CC1=C(CCC(C)O[C@@H]2O[C@H](CO)[C@@H](O)[C@H](O)[C@H]2O)C(C)(C)CC(O)C1 (some centres undefined)
Potency [1]: inactive | Potency [2]: inactive | Potency [3]: inactive

CC1=CC(=O)CC(C)(C)C1/C=C/C(C)OC1OC(COC2OCC(O)C(O)C2O)C(O)C(O)C1O (centres undefined)
Potency [1]: inactive | Potency [2]: inactive | Potency [3]: inactive

C=CC(C)(O)CC/C=C(\C)C1CC=C(C)C(=O)O1 (centres undefined)
Potency [1]: inactive | Potency [2]: inactive | Potency [3]: inactive

COc1ccc(/C=C/C(=O)O[C@@H]2[C@@H](O)[C@@H](O)[C@H](O[C@H]3[C@@H]4C=CO[C@@H](O[C@@H]5O[C@H](CO)[C@@H](O)[C@H](O)[C@H]5O)[C@@H]4[C@@]4(CO)O[C@@H]34)O[C@H]2C)cc1
Potency [1]: inactive | Potency [2]: inactive | Potency [3]: inactive

CC(/C=C/C=C(\C)C(=O)O[C@@H]1O[C@H](CO[C@@H]2O[C@H](CO)[C@@H](O)[C@H](O)[C@H]2O)[C@@H](O)[C@H](O)[C@H]1O)=C\C=C\C=C(C)\C=C\C=C(/C)C(=O)O[C@@H]1C[C@](O)(C(=O)O)C[C@@H](O)[C@H]1OC(=O)/C=C/c1ccc(O)c(O)c1
Potency [1]: inactive | activity change, negative = viability loss [2]: -6.13% [at 9.23 µM] | activity change, negative = cell killing [3]: -16.8% [at 9.23 µM]

CCC(C)/C=C(C)/C=C/C1=CC2=C(Cl)C(=O)C(C)(OC(C)=O)C(=O)C2=CN1CCCCC(N)C(=O)O (centres undefined)
Potency [1]: inactive | Potency [2]: inactive | Potency [3]: inactive

COc1cc(/C=C/C(=O)O[C@@H]2O[C@H](CO)[C@@H](O)[C@H](O)[C@H]2O)ccc1O
Potency [1]: inactive | Potency [2]: inactive | Potency [3]: inactive

CC1=CC2=C(C)C(=O)[C@](C)(O)[C@H](O)C2=CO1
Potency [1]: inactive | Potency [2]: inactive | Potency [3]: inactive

C[C@@H]1CCC2C(C)(C)[C@H](O)[C@H](O)C[C@]2(C)[C@@]12Cc1c(O)cc3c(c1O2)CN(CCCC(=O)O)C3=O (some centres undefined)
Potency [1]: inactive | Potency [2]: inactive | Potency [3]: inactive

O=C(O)C(Cc1ccccc1)NC(=O)C1CCCN1 (stereo not drawn) (H-Pro-Phe-OH; configuration not given here)
Potency [1]: inactive | Potency [2]: inactive | Potency [3]: inactive

COc1cc(/C=C/C(=O)OC[C@H]2O[C@@H](OC3OC=C(C(=O)O)C4C(O)CC(C)(O)C34)[C@H](O)[C@@H](O)[C@@H]2O)cc(OC)c1O (some centres undefined)
Potency [1]: inactive | Potency [2]: inactive | Potency [3]: inactive

COc1cc(/C=C/C(=O)O[C@@H]2C[C@](O)(C(=O)O)C[C@@H](O)[C@H]2O)ccc1O
Potency [1]: inactive | Potency [2]: inactive | Potency [3]: inactive

COC(=O)C1=COC(OC2OC(CO)C(O)C(O)C2O)C2C(C)CC(=O)C12O (centres undefined)
Potency [1]: inactive | Potency [2]: inactive | Potency [3]: inactive

Fc1cccc(CN(C2=NCCN2)c2c(Cl)cccc2Cl)c1
Potency [1]: inactive | Potency [2]: inactive | Potency [3]: inactive

— PubChem BioAssay (NCATS)
